Experimental data published in PubChem BioAssay (NCATS).
Results filed as inconclusive are left out. A call without a number means that no potency is given here. A number with no mark means an inactive call. The source made the active and inactive calls. Calls come from the whole dose curve; as a rule, active = well fitted curve in the direction sought with a large enough effect; inconclusive = small, poorly fitted or top-dose-only effect, or another doubt; inactive = no such curve, though single readings can be large; an effect the other way counts as inactive or inconclusive.

Key:
[1] = molecular target: Cellular tumor antigen p53 (Homo sapiens) (UniProt P04637); assay: Primary qHTS for small molecule compounds that upregulate eGFP-tagged delta133p53alpha (in N-terminal) cells. (AID 2060322); details: NCI-H358 eGFP-delta133p53alpha fluorescence, 24 h; activation: hits give high values; note: nearly all actives have a fitted effect of over 75% in size; note: potency is the fitted concentration of half-maximal effect; for activation: series mostly up to about 56 µM
In short: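 NCI-H358 cells pre-induced 24 h with 10 ng/ml doxycycline to express N-terminal eGFP-delta133p53alpha, then dosed 24 h at 37C without doxycycline; fixed, Hoechst-stained, GFP intensity by laser scanning cytometry, normalized to DMSO (0%) and 57.5 uM 5-azacytidine (100%).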

[2] = molecular target: Aldehyde dehydrogenase, mitochondrial (Homo sapiens) (UniProt P05091); assay: qHTS for Inhibitors of the Aldehyde Dehydrogenase Family (ALDH2) Primary screen (AID 2061308); note: nearly all actives have a fitted effect of over 55% in size
[3] = molecular target: Retinaldehyde dehydrogenase 3 (Homo sapiens) (UniProt P47895); assay: qHTS for Inhibitors of the Aldehyde Dehydrogenase Family (ALDH1A3) Primary screen (AID 2061315)

Sequence of Cellular tumor antigen p53 (Homo sapiens) (P04637 whole entry, looked up): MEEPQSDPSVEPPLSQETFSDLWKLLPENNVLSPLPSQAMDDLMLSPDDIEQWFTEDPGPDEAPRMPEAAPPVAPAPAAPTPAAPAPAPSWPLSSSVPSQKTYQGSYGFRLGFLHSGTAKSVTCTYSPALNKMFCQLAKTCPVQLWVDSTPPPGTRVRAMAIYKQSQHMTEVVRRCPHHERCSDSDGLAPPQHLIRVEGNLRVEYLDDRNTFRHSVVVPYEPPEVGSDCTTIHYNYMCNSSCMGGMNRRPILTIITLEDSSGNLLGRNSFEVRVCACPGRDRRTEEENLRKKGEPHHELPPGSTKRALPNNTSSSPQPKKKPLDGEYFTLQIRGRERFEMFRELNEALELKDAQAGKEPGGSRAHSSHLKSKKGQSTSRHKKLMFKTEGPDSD

CC(O)C/C=C/C=C/C(=O)OC1C=C2COC(=O)C2(O)C2(C)CCCC(C)(C)C12 (stereo unspecified)
activation [1]: 5.34% | Potency [2]: inactive | Potency [3]: inactive

Cc1ccc(-c2ncccn2)c(C(=O)N2C[C@H](COc3ccc(F)cn3)CC[C@H]2C)c1
activation [1]: -14.3% | Potency [2]: inactive | Potency [3]: inactive

CC1(C)NC2N(C1=O)c1ccccc1C2(O)CC(C(=O)O)n1cnc2ccccc2c1=O (stereo unspecified)
activation [1]: -9.16% | Potency [2]: inactive | Potency [3]: inactive

C=C(C)C1CCC2(C(=O)OC3OC(COC4OC(CO)C(O)C(O)C4O)C(OC4OC(C)C(O)C(O)C4O)C(O)C3O)CCC3(C(=O)O)C(CCC4C5(C)CCC(=O)C(C)(C)C5CCC43C)C12 (stereo unspecified)
activation [1]: -8.4% | Potency [2]: inactive | Potency [3]: inactive

COc1cc2ncnc(Nc3ccc(F)c(Cl)c3)c2cc1O
activation [1]: 25.7% | Potency [2]: inactive | Potency [3]: inactive

CC(=O)O[C@@H]1[C@@H](CO)O[C@@](CO)(O[C@H]2O[C@H](COC(=O)/C=C/c3ccccc3)[C@@H](O)[C@H](O)[C@H]2O)[C@H]1O
activation [1]: 2.29% | Potency [2]: inactive | Potency [3]: inactive

CN1CCN(Cc2ccc(-c3cnc4[nH]cc(-c5ccc6[nH]ccc6c5)c4c3)cc2)CC1
Potency [1]: 23.9 µM (active) | Potency [2]: inactive | Potency [3]: inactive

CCNC(=O)C1OC(n2cnc3c(N)nc(NCCc4ccc(CCC(=O)O)cc4)nc32)C(O)C1O (stereo unspecified)
activation [1]: -5.73% | Potency [2]: inactive | Potency [3]: inactive

COc1ccc2nccc(C(=O)CC[C@@H]3CCN(CC#Cc4cc(F)cc(F)c4F)C[C@@H]3C(=O)O)c2c1
activation [1]: 7.64% | Potency [2]: inactive | Potency [3]: inactive

CC(C)(C)CCN1C[C@@H]2C(CNC(=O)c3cc(Cl)cc(Cl)c3)[C@@H]2C1 (stereo partly specified)
activation [1]: 26.3% | Potency [2]: inactive | Potency [3]: inactive

C/C=C/C=C/[C@@H]1O[C@](O)([C@H](CC)C(=O)NC/C=C/C=C(\C)[C@@H](OC)[C@@H](C)C2OC(/C=C/C=C/C=C(\C)C(=O)c3c(O)cc[nH]c3=O)[C@H](O)[C@@H]2O)[C@H](O)[C@H](O)C1(C)C (stereo partly specified)
activation [1]: -1.79% | Potency [2]: inactive | Potency [3]: inactive

CC(=O)OC1C(CO)OC(O[C@H]2[C@H](OC(=O)[C@]34CCC(C)(C)C[C@H]3C3=CCC5[C@@]6(C)CC[C@H](O[C@@H]7O[C@H](C(=O)O)[C@@H](O)[C@H](O[C@@H]8OC[C@@H](O)[C@H](O)[C@H]8O)[C@H]7O[C@@H]7O[C@H](CO)[C@H](O)[C@H](O)[C@H]7O)[C@@](C)(C=O)C6CC[C@@]5(C)[C@]3(C)C[C@H]4O)O[C@H](C)[C@H](OC3OC(C)C(OC4OCC(O)C(O)C4O)C(O)C3O)[C@@H]2O)C(O)C1O (stereo partly specified)
activation [1]: 4.58% | activity change, negative = inhibition [2]: -12.7% [at 11.2 µM] | activity change, negative = inhibition [3]: 4.72% [at 11.2 µM]

COc1c(C)c(OCC=C(C)C)cc2c1C(=O)NC2=O
activation [1]: -12.2% | Potency [2]: inactive | Potency [3]: inactive

COc1ccc(/C=C\C(=O)O)c(O[C@@H]2O[C@H](CO)[C@@H](O)[C@H](O)[C@H]2O)c1
activation [1]: -7.63% | Potency [2]: inactive | Potency [3]: inactive

COc1cc(C(C)=O)ccc1O[C@@H]1O[C@H](CO)[C@@H](O)[C@H](O)[C@H]1O
activation [1]: -7.63% | Potency [2]: inactive | Potency [3]: inactive

CC1CCC2(C(=O)OC3OC(CO)C(O)C(O)C3O)CCC3(C)C(=CCC4C5(C)CCC(O)C(C)(CO)C5CCC43C)C2C1(C)O (stereo unspecified)
activation [1]: -6.87% | Potency [2]: inactive | Potency [3]: inactive

COC(=O)c1ccnc(-c2cc(C(=O)NCCc3ccccc3)ccn2)c1
activation [1]: 3.67% | Potency [2]: inactive | Potency [3]: inactive

CS/C=C/C(=O)O[C@@H]1CCC2=CC(=O)C(=C(C)C)C[C@]2(C)[C@H]1C
activation [1]: -1.79% | Potency [2]: inactive | Potency [3]: inactive

O=C(/C=C/c1ccc(O)cc1)OCC1=CC2OC(=O)C3=CO[C@@H](O[C@@H]4O[C@H](CO)[C@@H](O)[C@H](O)[C@H]4O)[C@H]1[C@@H]32 (stereo partly specified)
activation [1]: 0% | Potency [2]: inactive | Potency [3]: inactive

O=C(Nc1ccc(N2C(=O)[C@@H]3[C@H](C2=O)[C@@H]2C=C[C@H]3C2)c(Cl)c1)c1ccccn1
activation [1]: -11.7% | Potency [2]: inactive | Potency [3]: inactive

COc1cc(O)c2c(c1)C1=C[C@H](O)[C@@H](O)C[C@]1(C)OC2=O
activation [1]: 1.53% | Potency [2]: inactive | Potency [3]: inactive

Cc1cc(O[C@@H]2O[C@H](COC(=O)CC(=O)O)[C@@H](O)[C@H](O)[C@H]2O)c(C(C)C)cc1O
activation [1]: 0.763% | Potency [2]: inactive | Potency [3]: inactive
